Consider 21 molecules from PubChem BioAssay (NCI).

Assay [1] can be described thus: NCI Yeast Anticancer Drug Screen. Data for the rad50 strain (AID 155).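 Further: 0% = growth of vehicle-only cultures of the same strain.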 Particulars: S. cerevisiae rad50 strain growth inhibition; at 50.0 µM; stronger effect = higher value. The method in brief:
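Yeast carrying a defined DNA repair defect were exposed to test compounds, and growth was compared with vehicle-treated controls to give percent inhibition.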

Assay [2] in a line: NCI Yeast Anticancer Drug Screen. Data for the mec2-1 strain (AID 157). Particulars: S. cerevisiae mec2-1 strain, at 50.0 µM, stronger effect = higher value. The method in brief:
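Strain: mec2-1 (DNA repair/cell cycle alteration). Compound exposure, then growth measured; inhibition expressed relative to vehicle.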

Assay [3] in a line: NCI Yeast Anticancer Drug Screen. Data for the sgs1 mgt1 strain (AID 161).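 Further: 0% = growth of cultures given vehicle only.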 Conditions: S. cerevisiae sgs1 mgt1 strain, at 50.0 µM, stronger effect = higher value. In a few lines:
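Mutant yeast exposed to compound; growth scored against vehicle-only wells.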

A short description of assay [4]: NCI Yeast Anticancer Drug Screen. Data for the cln2 rad14 strain (AID 165).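 Further: 0% = growth equal to vehicle treated cultures.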 Conditions: S. cerevisiae cln2 rad14 strain, at 50.0 µM, stronger effect = higher value. The method in brief: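 Compounds are applied to the cln2 rad14 yeast strain, and growth is then compared with that of vehicle-treated cultures to give inhibition.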
The nature of assay [5]: NCI Yeast Anticancer Drug Screen. Data for the bub3 strain (AID 167). Conditions: S. cerevisiae bub3 mutant strain, at 50.0 µM, stronger effect = higher value. The method in brief:
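Compounds were applied to a genetically altered yeast strain carrying a cell-cycle control defect. Growth inhibition was scored against vehicle-treated controls.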

Assay [6] in a line: NCI Yeast Anticancer Drug Screen. Data for the mlh1 rad18 strain (AID 175). Conditions: S. cerevisiae mlh1 rad18 strain growth inhibition; at 50.0 µM; stronger effect = higher value. The method in brief:
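Read-out is yeast growth inhibition, calculated against vehicle-only controls. The compound was applied to a strain engineered with DNA damage repair alterations.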

About 79,000 compounds went through this panel and 15% of them were active in at least one assay; those are over-represented in the sample as a whole. Values without a mark were called inactive. Activity calls are given as the source filed them. No stated cut-off is given here; in the data, active means growth inhibition above about 70%; inactive means the rest.

With `CC(=O)N[C@]1(C)CCC2C[C@H]1C(C)=NC2(C)C`, the growth inhibition was -5.55% in assay [1]; 4.05% in assay [2]; -2.5% in assay [3]; 12.2% in assay [4]; 1.3% in assay [5]; -14.4% in assay [6].
`O=C(Nc1cccc([N+](=O)[O-])c1)C(=O)C(C(=O)c1ccccc1-c1ccccc1)C1OC(=O)c2ccccc21` (stereo unspecified): the growth inhibition in assay [1] was 27.9%; in assay [2] it was 3.45%; in assay [3], 17.9%; in assay [4], -45%; in assay [5], -6.85%; in assay [6], 10.1%.
Regarding `Nc1cc(Cl)nc(N)n1`, the growth inhibition was -12.2% in assay [1]; -16.4% in assay [2]; 9.9% in assay [3]; 0.1% in assay [4]; -5.4% in assay [5]; 17.6% in assay [6].
Regarding `O=S1(=O)OCCOS(=O)(=O)C1I`, the growth inhibition in assay [1] was -8.1%; in assay [2] it was -30.2%; in assay [3], -12.4%; in assay [4], 11.3%; in assay [5] it was -21.5%; in assay [6] it was -29.6%.
`CCOc1cc(C)c2cccc(C)c2n1`: the growth inhibition in assay [1] was 17.1%; in assay [2] it was -0.35%; in assay [3] it was -13.6%; in assay [4], 6.25%; in assay [5], 2%; in assay [6], 13.8%.
Consider `COC(=O)CNC(=O)C1CSC(C)(C)N1C=O` (stereo unspecified), for which the growth inhibition in assay [1] was -5.25%; in assay [2], -9.85%; in assay [3], 10.2%; in assay [4], 2.4%; in assay [5], 47.9%; in assay [6] it was -6.2%.
As for `CC(C)=CC(=O)N1CCN(C(=O)C=C(C)C)CC1`, the growth inhibition in assay [1] was -33.9%; in assay [2], -20.1%; in assay [3] it was -5.75%; in assay [4], 18.8%; in assay [5], 10.9%; in assay [6], -10.4%.
On to `CC1=NN(C(=O)Cc2ccccc2)C(=O)/C1=C\c1ccc([N+](=O)[O-])cc1`, for which the growth inhibition in assay [1] was -38.2%; in assay [2], -41.5%; in assay [3] it was -52.4%; in assay [4] it was -26.4%; in assay [5], -55%; in assay [6], -55.8%.
Consider `CCc1cccc(CC)c1NC(=O)c1ccccc1Cl`, for which the growth inhibition is 7.9% in assay [1]; 24.6% in assay [2]; 31.3% in assay [3]; 0.8% in assay [4]; 26.1% in assay [5]; 26.8% in assay [6].
`CCOc1cccc(/C=N/N=C2\C(=O)Nc3c(Cl)cc(Cl)cc32)c1O`: the growth inhibition in assay [1] was 22.2%; in assay [2], 15.6%; in assay [3], 39.9%; in assay [4] it was 40.8%; in assay [5], 34.1%; in assay [6] it was 83.2% (active).
With `O=C(NCCO)Nc1ccc2c(c1)OCCOCCOCCOCCO2`, the growth inhibition in assay [1] was -0.95%; in assay [2], 4.8%; in assay [3] it was -2.65%; in assay [4], 14.1%; in assay [5] it was 1.75%; in assay [6], 5.9%.
Regarding `CN(C)C(=O)C1C2CCCC(CC2)C1C(=O)N(C)C` (stereo unspecified), the growth inhibition in assay [1] was 13.7%; in assay [2], 19.6%; in assay [3] it was 21.2%; in assay [4] it was 20.5%; in assay [5], 18%; in assay [6], 20.2%.
In the case of `C/C(=C(/O)c1ccc(Cl)cc1)c1nc2cc(Cl)cc([N+](=O)[O-])c2[nH]c1=O`, the growth inhibition in assay [1] is 37%; in assay [2], 43.3%; in assay [3], 24.6%; in assay [4], -4.55%; in assay [5], 18.9%; in assay [6] it was 53.5%.
Take `CC1=NN(C(=O)CC(=O)Nc2cccc(Cl)c2)C(=O)C1N=Nc1ccc(C(=O)O)cc1` (stereo unspecified): the growth inhibition was -3.25% in assay [1]; 1.35% in assay [2]; 6.1% in assay [3]; -25% in assay [4]; -3.2% in assay [5]; 6.55% in assay [6].
Regarding `NC(=O)c1ccccc1O`, the growth inhibition in assay [1] was 13.5%; in assay [2] it was 5.15%; in assay [3], 11.4%; in assay [4], 6.2%; in assay [5], 0.6%; in assay [6] it was 15.2%.
As to `CCCCOCCOCCO`, the growth inhibition is -18.2% in assay [1]; -21.6% in assay [2]; -15.7% in assay [3]; -14.7% in assay [4]; 1.45% in assay [5]; 1.5% in assay [6].
As for `CCN(CC)c1ccc(Br)cc1`, the growth inhibition in assay [1] was 32.9%; in assay [2] it was 4%; in assay [3] it was 4.55%; in assay [4] it was -2.5%; in assay [5], 14.2%; in assay [6] it was 33.9%.
As for `CN(C)/N=C\c1ccc([N+](C)(C)C)cc1`, the growth inhibition was -20.4% in assay [1]; -25.1% in assay [2]; 7.05% in assay [3]; -19.9% in assay [4]; 32.8% in assay [5]; -44.7% in assay [6].
For `O=C(CC1NCCS1)OCc1ccc(Br)cc1` (stereo unspecified), the growth inhibition in assay [1] was 26.5%; in assay [2], 14.1%; in assay [3] it was 9.8%; in assay [4], 24.7%; in assay [5] it was 16.9%; in assay [6] it was 50%.
For `CCOC(=O)/N=[N+](\[O-])c1ccccc1`, the growth inhibition was 64.5% in assay [1]; 46.9% in assay [2]; 57.6% in assay [3]; 11.9% in assay [4]; 41.5% in assay [5]; 86.8% (active) in assay [6].
In the case of `NC1=NC(=O)C2(CCCCC2)S1`, the growth inhibition in assay [1] is -9.6%; in assay [2], -4.8%; in assay [3] it was -21.2%; in assay [4] it was -47.6%; in assay [5], -8%; in assay [6], -24.6%.
